Source: the supplement of paper PMC3842684

Columns and labels:
[1] = tested on: P. falciparum NF54-pfs16-GFP early (I-III) stage gametocytes; experiment: relative % inhibition of viable gametocyte number; higher = more gametocytocidal; conditions: stage: early (I-III) gametocyte, incubation 72 h
How it was run: (§1)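 Early-stage (I/IIa, day 2) or late-stage (day 8) NF54 pfs16-GFP gametocytes were isolated by magnet and plated in 384-well poly-D-lysine imaging plates at 10% parasitaemia and 0.1% haematocrit, with compound in duplicate at 5 or 0.5 µM. After 72 h at 37°C under 5% CO2 and 5% O2, MitoTracker Red was added overnight. Confocal imaging scored elongated GFP objects whose MitoTracker signal passed a cut-off as viable gametocytes. Relative inhibition was normalised against vehicle and positive-control wells on the same plate.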

[2] = tested on: P. falciparum NF54-pfs16-GFP late (IV-V) stage gametocytes; experiment: as above; conditions: stage: late (IV-V) gametocyte, incubation 72 h
How it was run: as §1

Structure (SMILES)	relative % inhibition ([1]; 0.5 µM) [%]	relative % inhibition ([1]; 5 µM) [%]	relative % inhibition ([2]; 0.5 µM) [%]	relative % inhibition ([2]; 5 µM) [%]
CN(C)CCCNCc1ccc(-c2ccc(F)c(Cl)c2)o1	32.7	99.5	7.27	20.8
CCOC(=O)c1c(NC(=O)c2ccccc2)sc2c(O)c(CN(CC)CC)ccc12	28.6	94.9	64.2	89.6
COc1ccc(CNC2CCN(c3ccc(NC(=O)c4cccc(Cl)c4)cc3)CC2)cc1OC	-12.4	79	-4.13	-22
CCCCc1c(C)nc2c(OC)cccc2c1O	12.7	-0.633	35.7	63.9
COc1ccc(Nc2nc(NN=Cc3ccc(O)cc3)nc(Nc3ccc([N+](=O)[O-])cc3)n2)cc1	-0.568	101	-4.05	31.8
CCOc1cc2c(cc1OCC)C(c1cc(Cl)ccc1O)NCC2 (stereo not given)	13	102	19	26.7
OC1CCCCC1C1(NC(=S)Nc2ccccc2)CCCCC1 (stereo not given)	2.55	71.5	33.8	90.8
Oc1ccccc1CN1CCC2(CCCN(Cc3ccccc3F)C2)C1 (stereo not given)	32.5	93.8	34.9	61.2
CCOc1cc2c(cc1OCC)C(c1cc(OC)c(O)cc1Cl)NCC2 (stereo not given)	22.5	100	25.6	48.3
Cc1ccc(CSCc2ccc(C(=O)NC3CC3)o2)cc1	1.49	-7.92	19.6	43.1
N=c1n(CCN2CCCCC2)c2ccccc2n1CC(=O)c1ccc(Cl)c(Cl)c1	-10.5	76.8	55.4	96.9
COc1cccc(NC(=O)[C@H](C(C)C)n2c(=O)[nH]c3ccccc3c2=O)c1	70.7	97.8	35	59.9
COC(=O)c1ccc(Cl)c2c1C1C=CCC1C(c1cccc3ccccc13)N2 (stereo not given)	-9.28	8.02	-9.69	35.3
c1ccc(-c2ccc(-c3nc4ccccc4[nH]3)cc2)cc1	-4.6	-6.39	15.9	5.71
COc1cc2cc(C(=O)Nc3ccccc3)c(N)nc2cc1OC	16.8	99	3.1	-13.4
CCC(c1ccccc1)c1nn2c(-c3cccs3)nnc2s1 (stereo not given)	-3.13	-13.5	8.5	12.4
O=C(Nc1ccc(CN2CCOCC2)cc1)c1ccc(-c2ccc(Br)cc2)o1	16.2	-18	27.9	4.05
O=C(CSc1ccc2nnc(-c3cccc(F)c3)n2n1)Nc1ccc2c(c1)OCO2	10.3	1.63	19	32.1
CCCCC(O)(c1ccc(Cl)cc1)C(CN1CCOCC1)c1ccc(Cl)cc1 (stereo not given)	10.8	92.5	-3.8	40.8
Brc1ccc(Nc2nc3ccccc3nc2Nc2ccc(Br)cc2)cc1	38.5	103	55.2	102
O=C1c2ccccc2-c2nnc(-c3ccc(Br)cc3)cc21	16.6	10	75.4	88.5
O=C(CSc1nccn2nc(-c3ccccc3)cc12)Nc1cc(C(F)(F)F)ccc1Cl	3.61	-9.64	15.1	-0.775
CC(C)(C)c1ccc(C(=O)Nc2c3c(nn2-c2cccc(Cl)c2)CSC3)cc1	-12.5	10.5	-5.32	8.85
O=C(Nc1ccc(F)c(Cl)c1)Nc1ccc(Cl)c(Cl)c1	6.15	98.2	18.8	30.3
Cc1cc(NCCN2CCCCC2)c2ccc3ccccc3c2n1	10.2	97.3	4.67	36.7

Structure (SMILES)	relative % inhibition ([1]; 0.5 µM) [%]	relative % inhibition ([1]; 5 µM) [%]	relative % inhibition ([2]; 0.5 µM) [%]	relative % inhibition ([2]; 5 µM) [%]
Cc1ccc(Nc2nc(N)c3ccccc3n2)cc1Cl	-26.6	24.5	22.5	38.4
CN(C)c1ccc(N=Cc2ccc(N3CCOCC3)cc2)cc1	2.5	48.6	22.1	62
O=C(c1ccccc1F)N(Cc1ccc(Cl)cc1)c1ccccn1	-17.2	-20.6	2.03	16.8
COc1ccc(C(=O)Nc2ccc(Cl)cc2C(=O)Nc2ccncc2)cc1	-7.22	22.3	-6.74	3.3
Cn1c(=O)c2cc(C(=O)NCCCN3CCCCCC3)sc2c2ccccc21	13.6	27.4	-1.01	-0.0726
CCN(CC)CCNc1ccnc2cc3ccccc3cc12	99.4	100	25.4	43.7
O=C(Nc1nc(-c2ccccn2)cs1)c1ccccc1Br	10.8	93.2	-7.93	68.6
CCCCOc1ccc(C(=O)Nc2cc(C)on2)cc1	3	12.9	-7.15	17.4
Cc1cc(Nc2cccc(F)c2)nc(NCc2ccccc2)n1	28.5	72.2	24.1	34.6
Oc1c(C(Nc2ccccn2)c2cccc(Oc3ccccc3)c2)ccc2cccnc12 (stereo not given)	1.66	98.2	18.4	97.7
COc1cc(-c2nc(-c3ccc(Sc4ccccc4)cc3)c(-c3ccccc3)[nH]2)cc(OC)c1O	27	86.1	3.44	-21
Cc1ccc(-c2cc(C(=O)Nc3ccc(S(=O)(=O)N4CCCCC4)cc3)[nH]n2)c(O)c1	18	51	-1.52	2.43
Cc1ccc2nc(C)cc(Nc3cccc(C(F)(F)F)c3)c2c1	-7.3	60.2	26.7	19.3
COc1ccc2nc(N)nc(C)c2c1	15.7	24.8	10.6	-4.54
CCOC(=O)c1ccc2nc(-c3ccccc3)cc(O)c2c1	2.53	2.35	50.6	102
Clc1cc(Br)ccc1-c1ccc(CNCC2CCNCC2)o1	92.6	100	36.1	89.9
CCc1ccc(CNCC(O)c2ccccc2)cc1 (stereo not given)	9.08	44.3	3.65	11.4
Cn1c(=O)n(C)c2cc(CNCCNc3ccnc4cc(Cl)ccc34)ccc21	86.6	29.6	37.6	90.2
Cc1c(C)n(Cc2ccc(F)cc2)c2ccc(C(=O)NCc3ccco3)cc12	19.2	-8.91	16.9	21.7
OC(CNCc1ccccc1)Cn1c2ccccc2c2ccccc21 (stereo not given)	0.736	89.9	21.5	84.7
O=C(CCl)NCCOc1ccc(Cl)cc1Cl	24	9.39	8.06	5.3
CC(=O)c1sc(NC(=O)Nc2ccc(C)cc2C)nc1C	30.3	63.7	-2.19	-29.6
O=c1cc(NC2CCN(CCCc3ccccc3)CC2)c2cc(Cl)ccc2o1	10.6	79.8	-5.8	-6.17
COc1ccc(N2CCN(C(CNC(=O)C3CCCCC3)c3ccc4c(c3)OCO4)CC2)cc1 (stereo not given)	22.8	8.98	35.1	50.7
CCCCc1c(CCC)c(=N)c2ccccc2n1C	16.2	-5.38	18.3	-17.8

Structure (SMILES)	relative % inhibition ([1]; 0.5 µM) [%]	relative % inhibition ([1]; 5 µM) [%]	relative % inhibition ([2]; 0.5 µM) [%]	relative % inhibition ([2]; 5 µM) [%]
COc1ccc(CNC(=O)c2cc3c(=O)n4ccccc4nc3n(CCc3ccccc3)c2=N)cc1	2.74	56.6	-16.6	-9.45
O=C1CC(O)(C(F)(F)C(F)(F)F)Oc2ccccc21 (stereo not given)	0.889	0.745	-15.1	4.41
CN(C)c1ccc(N2C(N)=NC(N)=NC2(C)C)cc1	-7.59	-3.16	20.3	-8.27
CN(C)c1ccc(C=Cc2nc(=O)c3ccccc3o2)cc1	-10.1	-23	27.4	88.2
c1ccc2c(NCCc3c[nH]c4ccccc34)c3ccccc3nc2c1	37.7	89.1	-14.3	29.7
COc1ccc2nc(C)cc(Nc3ccccc3O)c2c1	6.33	20.9	-7.14	18.4
Cc1cc(C)c2c(c1)OCN(Cc1ccccc1Cl)C2	59.9	93.6	31.1	47.8
COCCN(C(=O)Cc1cccs1)C(C(=O)NCc1ccc(OC)cc1)c1ccc(C(C)C)cc1 (stereo not given)	25.1	5.52	13.7	-1.94
O=C(NC1CCCC1)c1ccc(N2CCC(NCc3cccc(C(F)(F)F)c3)CC2)cc1	2.61	22.8	6.99	44.5
COc1cccc(C=Cc2nc(=O)c3ccccc3o2)c1OC	-6.76	-17.9	50.6	94
CN1CCN(c2ccc(Nc3c4ccccc4nc4ccccc34)cc2)CC1	100	101	91.3	104
Cc1cc(NC(=O)C2c3ccccc3C(=O)N(CC(C)C)C2c2cccs2)no1 (stereo not given)	37.5	90.8	31.5	36.1
CCOc1ccc(CN2CCN(CC(O)COc3ccc(OCC(O)CN4CCN(Cc5ccc(OCC)cc5)CC4)cc3)CC2)cc1 (stereo not given)	6.71	74.7	-16.8	8.51
CCN(CC)c1ccc(NC(=O)c2cccs2)cc1	-1.58	-23.9	16.7	43.6
COc1cccc(Cn2c(Oc3ccccc3)nc3c2c(=O)n(C)c(=O)n3C)c1	1.22	-14	6.35	9.52
O=C(NNc1cc(N2CCCC2)nc(N2CCCC2)n1)c1ccccc1	-9.28	-5.49	10.9	16.3
Cc1sc(NC(=O)c2ccccc2)c(C(c2cccs2)N2CCN(c3ccccc3)CC2)c1C (stereo not given)	17.7	12.8	43.3	77
COC(=O)c1ccc(C2C3=C(O)CC(c4ccc(F)cc4)CC3=Nc3ccccc3N2C(=O)c2ccccc2)cc1 (stereo not given)	26.9	103	88.6	98.4
Cc1ccc(C2CC(C(F)(F)F)n3nc(C(=O)N4CCN(C(c5ccccc5)c5ccccc5)CC4)cc3N2)cc1 (stereo not given)	3.32	13.2	17.1	-7.7
COc1ccc(CN2CCCC(C(=O)c3ccc(C(F)(F)F)cc3)C2)c(O)c1 (stereo not given)	-2.13	93.7	14.8	16.7
Fc1ccc2[nH]c3c(NCCCN4CCOCC4)ncnc3c2c1	18.8	97.3	-16.8	22.9
CNCCCNc1ccnc2cc(Cl)ccc12	106	106	26.6	39.1
Cc1ccc2c(C)nc(Nc3nc(C)cc(-c4ccccc4)n3)nc2c1	38	88.6	111	113
COc1ccccc1CNC(=O)CCn1c(=O)[nH]c2ccsc2c1=O	16.9	2.5	-0.5	0
CCOc1cc(Cl)c(C(C)NC(=O)c2cccc(OC)c2)cc1OCC (stereo not given)	24.8	60.9	-6.93	41.6
